BAZ2B block: blocks human BAZ2B | AlphaScreen BAZ2B-H3K14Ac peptide displacement | Potency, µM (titrated, usually from 114 µM), for the others: top-dose activity change, negative = inhibition, hits mostly inhibitors | 360,000 tested, 4.4% active | Q9UIF8 | AID 504333; further: on the % scale 0 is the no-effect control and ±100 the full control effect; nearly all actives have a fitted effect of over 60% in size
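Multi-concentration screen (max 110 uM) measuring displacement of acetylated histone H3 peptide from BAZ2B by AlphaScreen, using 50 nM protein, 50 nM peptide and 10 ug/mL streptavidin donor plus Ni-chelate acceptor beads.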
HP1b chromo inh: HP1-beta chromodomain-methylated histone interaction inhibition; P83916; AlphaScreen HP1-beta / biotin-H3K9me3 peptide binding; Potency, µM (doses to about 114 µM), inactives show top-dose activity change, negative = inhibition, usual class: inhibitors; 390,000 tested, 0.56% active; AID 540317; further: nearly all actives have a fitted effect of over 70% in size
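HP1-beta protein (50 nM final) preincubated 30 min at room temperature with biotinylated H3(1-18)K9me3 peptide (50 nM) in PBS pH 7.4, 0.01% Tween-20, then compound added for 30 min. AlphaScreen streptavidin donor/nickel chelate acceptor beads (10 ug/mL final), 30 min dark, luminescence read.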
JMJD2A Tudor: blocks the human JMJD2A Tudor domain | O75164 | AlphaScreen JMJD2A-Tudor / H3K4me3 peptide binding | Potency, µM (titrated, usually from 114 µM), for the others: at the top dose activity change, negative = inhibition, actives largely listed as inhibitors | 390,000 tested, 4.4% active | AID 504339; further: on the % scale 0 is the no-effect control and ±100 the full control effect; nearly all actives have a fitted effect of over 50% in size
G9a inh: G9a (human) methyltransferase inhibition | Q96KQ7 | G9a H3K9 monomethylation, AlphaScreen, 2 h | Potency, µM (top dose mostly 102 µM), for inactives: at the top dose activity, negative = inhibition, actives largely listed as inhibitors | 350,000 tested, 8.8% active; further: on the % scale 0 is the no-effect control and ±100 the full control effect; nearly all actives have a fitted effect of over 75% in size
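Signal arises when biotinylated H3K9 peptide, once monomethylated, bridges streptavidin donor and antibody-captured acceptor beads. Enzyme at 20 nM was preincubated 15 min with test compounds; peptide 500 nM and SAM 20 uM then reacted for 2 h.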
GLS inh: glutaminase GLS (human) inhibition. AID 624170. O94925. GLS enzymatic activity, qHTS titration. 410,000 tested, 0.21% active. Potency, µM (doses to about 45.5 µM), for inactives: top-dose activity change, negative = inhibition, most hits filed as inhibitors; further: on the % scale 0 is the no-effect control and ±100 the full control effect
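Enzyme dispensed in phosphate buffer (45 mM, pH 8.2, 0.02% Tween-20), compounds pinned in, then 1 mM L-glutamine solution and the glutamate oxidase–HRP–Amplex Red mix added; fluorescence read immediately and again after 30 min at room temperature.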
Numbers without * were called inactive; ? = inconclusive; · = no result given; [ ] = remark or other dose. Most compounds without a hit are left out; they make up all but 10% or so of the library. The call rests on the fitted dose curve; in most records, active means well fitted curve in the direction sought with a large enough effect; inconclusive means small, poorly fitted or top-dose-only effect, or another doubt; inactive means no such curve, though single readings can be large; an effect the other way counts as inactive or inconclusive. Potency means the concentration at half of the fitted maximal effect.

SMILES	BAZ2B block	HP1b chromo inh	JMJD2A Tudor	G9a inh	GLS inh
Cc1ccc(C2=CSC3=NCCN23)c(C)c1	3%	22%	?	?	19%
Cc1ccnc(NC(=O)/C=C/c2ccccc2[N+](=O)[O-])c1	56µM*	·	·	?	·
CC(=O)N1CCc2c(sc(NC(=O)C3CCCN3S(=O)(=O)c3cccs3)c2C(N)=O)C1 (stereo not given)	-30%	9%	-16%	?	-8%
O=C(Nc1nnc(CCS(=O)(=O)c2ccc(Br)cc2)s1)c1ccc([N+](=O)[O-])cc1	3%[57.1 µM]	20%	-5%	10%[59 µM]	5%
COc1ccc(NC(=O)CCCn2cnc3ccccc3c2=O)cc1	-32%	-13%	-21%	28µM*	-4%
CCOC(=O)N1CCN(S(=O)(=O)c2ccc(C(=O)Nc3sc4c(c3C(=O)OC)CCN(C)C4)cc2)CC1	-23%	32%	-28%	56µM*	9%
COCCn1c(=O)c(-c2cccs2)nc2cnc(Oc3ccccc3)nc21	·	·	·	-5%[0.501 µM]	·
C=CCOc1c(Br)cc(/C=N/Nc2ccc(C(=O)O)cc2)cc1OCC	-5%	2%	-27%[57.1 µM]	3.2µM*	-9%
CSc1cccc(NC(=O)C2CCCN(S(=O)(=O)c3cccs3)C2)c1 (stereo not given)	-2%	29%	-7%	-4%	-20%
O=C1CCCC(O)=C1N=Nc1ccc(Cl)c(Cl)c1	?	13%	-18%	?	-2%
COc1ccc(CCNC(=O)CCCCn2c(=O)c3ccccc3n(Cc3ccc(Cl)cc3)c2=O)cc1OC	-12%	4%	-16%	-39%[59 µM]	14%
CC(C)(C)C(=O)Nc1cccc(C(=O)OCc2cc(=O)n3nc(C4CC4)sc3n2)c1	-18%	24%	-8%	?	5%
COc1cc2c(cc1OC)C1(Nc3c-2c(-c2ccccc2)nn3-c2ccccc2)C(=O)Nc2ccccc21 (stereo not given)	?	-33%	?	79µM*	16%
CCOC1(OCC)N=C(N)C2(C#N)C(c3ccc(NC(C)=O)cc3)C12C#N (stereo not given)	79µM*	12%	?	50µM*	3%
COc1ccc(/C=C/C(=O)Nc2ccc3nc4c(c(Nc5ccccc5OC)c3c2)CCCC4)cc1	-38%	-8%	?	7.9µM*	-6%
COc1cc(N=c2ssnc2Cl)cc(OC)c1OC	28µM*	28%	?	?	?
O=C(N/N=C/c1cc2c(cc1[N+](=O)[O-])OCO2)c1ccc2c(c1)OCO2	6%	29%	-12%	10%	1%
O=C(CCCn1cnc2ccccc2c1=O)Nc1ccccc1F	3%	18%	-9%	35µM*	-6%
CC(C)C[C@H]1CN(CCCC[C@H]2CNC(=O)C(=O)N2CC2CCCCC2)C(=O)C(=O)N1CC1CCCCC1	·	·	·	·	-5%
COc1cc(C2C(C(=O)C(C)(C)C)=C(O)C(=O)N2Cc2ccccc2)ccc1O (stereo not given)	?	16%	?	·	25%
CS(=O)(=O)c1ccccc1-c1nnc(NC(=O)c2ccc3ncsc3c2)o1	50µM*	61%	56µM*	-14%[2.33 µM]	-4%
O=c1[nH]c2cc(C(F)(F)F)c(N3CCOCC3)cc2n(CP(=O)(O)O)c1=O	·	·	·	6%[59 µM]	38%
Cc1noc(C)c1C(=O)N1CCC2(CCCN(c3ccncc3)C2)CC1	·	·	·	3%[12.7 µM]	·
COc1cc(C2C(C(C)=O)=C(O)C(=O)N2Cc2ccccc2)ccc1O (stereo not given)	-23%	22%	17%	45µM*	52%
CC(C(=O)O/N=C(\N)c1ccccn1)c1ccc([N+](=O)[O-])cc1 (stereo not given)	56µM*	27%	-7%	?	-2%
SMILES	BAZ2B block	HP1b chromo inh	JMJD2A Tudor	G9a inh	GLS inh
FC(F)(F)c1cccc(N2CCC(N=CN3CCCCCC3)=N2)c1	40µM*	?	-15%[11.4 µM]	40µM*	12%
O=C(O)c1ccccc1NC(=S)NC(=O)c1cccc2ccccc12	?	-2%	-10%	50µM*	0%
Cn1c(SCC(=O)N2CCOCC2)nnc1-c1cccc(NC(=O)c2ccccc2F)c1	11%	32%	-5%	?	1%
O=C(Cn1c(=O)n(Cc2ccc(F)cc2)c(=O)c2sc3ccccc3c21)NCc1ccccc1Cl	2%	40%	-8%	-3%[59 µM]	4%
CCCS(=O)(=O)NC(=O)C1(C)CCCN(C(=O)c2ccc(C#N)cc2)C1 (stereo not given)	·	·	·	·	3%
C=CCn1c(NS(=O)(=O)c2ccccc2)c(S(=O)(=O)c2ccc(C)cc2)c2nc3ccccc3nc21	-19%	87%	12%	2µM*	1%
O=C(CSc1nnnn1Cc1ccccc1)N1CCN(c2ccccc2)CC1	-8%	2%	89µM*	45µM*	16%
C/C(=N/NS(=O)(=O)c1cc(C)ccc1C)c1ccncc1	-14%	53%	-17%	40µM*	10%
CCCC[C@@H]1CNCCN1CCc1cccc(F)c1	-36%	34%	-12%	-32%[2.33 µM]	11%
COc1ccc(OCC(=O)NC(=S)N2CCCc3ccccc32)cc1	50µM*	-26%	56µM*	?	2%
CC(C)(CC(=O)OCC(=O)Nc1ccc(F)c(Cl)c1)CC1=NS(=O)(=O)c2ccccc2N1	-15%	12%	-22%	7%[59 µM]	5%
Cc1ccc(C(=O)C2=C(O)C(=O)N(Cc3cccnc3)C2c2ccc(N(C)C)cc2)o1 (stereo not given)	-33%	7%	-30%	35µM*	-4%
O=C(Nc1ccc2nc(SCC(=O)N3CCCC3)sc2c1)c1ccccc1	-5%	41%	-3%	-6%[59 µM]	-13%
OC(COCc1ccccc1)CN1CCN(Cc2ccc3c(c2)OCO3)CC1 (stereo not given)	-28%	-4%	-25%	?	20%
CCc1ccccc1NC(=O)CSc1nc2n[nH]c(C)c2c(=N)n1-c1ccc(OC)cc1	4%	33%	-7%	10%[59 µM]	11µM*
COC(=O)c1ccc(COc2ccccc2/C=C/C(=O)c2ccc(OCC(=O)O)cc2)cc1	?	-3%	-23%	50µM*	?
Cc1ccc2cc(C)c3nnc(SCC(=O)N4CCN(C(=O)c5ccco5)CC4)n3c2c1	-2%	5%	-21%	50µM*	0%
CC(=O)Nc1ccc(S(=O)(=O)N(C)c2ccc(OCCOc3ccccc3F)cc2)cc1	·	3%	-25%	·	37%
CCc1nnc(NC(=O)C2Cc3ccccc3CN2S(=O)(=O)c2ccc(C)cc2)s1 (stereo not given)	?	0%	?	40µM*	-20%
CC(C)COc1ccc(C(=O)Nc2onc3c2CCCC3)cc1	34%	71%	-12%	?	2%
CCN(CC)c1ccc(/C=N\N2CCN(Cc3ccc(C)cc3)CC2)cc1	18µM*	20µM*	22µM*	7.1µM*	-3%
CC(C)(C)OC(=O)N1CCC(c2c(C(=O)N3CCN(c4ccccc4F)CC3)cnn2-c2ccccc2Cl)CC1	-11%[57.1 µM]	30%	-27%	?	-1%
CCOc1ccccc1OCC(=O)Nc1ccc(OC)c(S(=O)(=O)N2CCCCC2)c1	5%	15%	-27%	-31%	1%
CN(C)Cc1csc(Nc2ccc(C(=O)c3ccccc3)cc2)n1	·	·	·	·	17%
